Shown are actives, neighbours in structure and some others; about 1.1% of the full set was active somewhere.
AGP1-GFP MLPCN – alters AGP1-GFP fluorescence in TOR pathway yeast screen; GFP response vs DMSO, % at 10 µM; actives 0.02% (n = 320,000); S. cerevisiae AGP1-GFP multiplex flow cytometry, 3 h; GFP as percent of DMSO wells;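 active means GFP response relative to DMSO above a set limit, near screen average plus 3 SD, cut at about 150% in these data; inconclusive means fewer than 70 cells counted for the yeast strain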;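 further: median GFP channel fluorescence of the gated AGP1 strain per well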
RPL19A-GFP yeast – yeast TOR pathway RPL19A-GFP modulation. S. cerevisiae RPL19A-GFP strain, flow cytometry, 3 h; stronger effect = lower value. percent response vs DMSO, % at 10 µM. actives 0.3% (n = 330,000). AID 2025;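 active means percent response vs DMSO below 50%; inconclusive means fewer than 70 events counted for the yeast strain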;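 further: median channel GFP fluorescence of the barcoded RPL19A-GFP strain; ratio of sample median GFP to plate DMSO average so 100% = DMSO; lower means less RPL19A-GFP as with rapamycin TOR inhibition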
VLA-4 inh – inhibition in a human VLA-4 binding assay. VLA-4 expressing cells, ligand binding flow cytometry. inhibition, % (about 7 µM as worked out from the volumes in the protocol). actives 0.2% (n = 330,000). AID 2557; in the data active means inhibition above about 50%
Target sequence (P13612 whole entry, looked up): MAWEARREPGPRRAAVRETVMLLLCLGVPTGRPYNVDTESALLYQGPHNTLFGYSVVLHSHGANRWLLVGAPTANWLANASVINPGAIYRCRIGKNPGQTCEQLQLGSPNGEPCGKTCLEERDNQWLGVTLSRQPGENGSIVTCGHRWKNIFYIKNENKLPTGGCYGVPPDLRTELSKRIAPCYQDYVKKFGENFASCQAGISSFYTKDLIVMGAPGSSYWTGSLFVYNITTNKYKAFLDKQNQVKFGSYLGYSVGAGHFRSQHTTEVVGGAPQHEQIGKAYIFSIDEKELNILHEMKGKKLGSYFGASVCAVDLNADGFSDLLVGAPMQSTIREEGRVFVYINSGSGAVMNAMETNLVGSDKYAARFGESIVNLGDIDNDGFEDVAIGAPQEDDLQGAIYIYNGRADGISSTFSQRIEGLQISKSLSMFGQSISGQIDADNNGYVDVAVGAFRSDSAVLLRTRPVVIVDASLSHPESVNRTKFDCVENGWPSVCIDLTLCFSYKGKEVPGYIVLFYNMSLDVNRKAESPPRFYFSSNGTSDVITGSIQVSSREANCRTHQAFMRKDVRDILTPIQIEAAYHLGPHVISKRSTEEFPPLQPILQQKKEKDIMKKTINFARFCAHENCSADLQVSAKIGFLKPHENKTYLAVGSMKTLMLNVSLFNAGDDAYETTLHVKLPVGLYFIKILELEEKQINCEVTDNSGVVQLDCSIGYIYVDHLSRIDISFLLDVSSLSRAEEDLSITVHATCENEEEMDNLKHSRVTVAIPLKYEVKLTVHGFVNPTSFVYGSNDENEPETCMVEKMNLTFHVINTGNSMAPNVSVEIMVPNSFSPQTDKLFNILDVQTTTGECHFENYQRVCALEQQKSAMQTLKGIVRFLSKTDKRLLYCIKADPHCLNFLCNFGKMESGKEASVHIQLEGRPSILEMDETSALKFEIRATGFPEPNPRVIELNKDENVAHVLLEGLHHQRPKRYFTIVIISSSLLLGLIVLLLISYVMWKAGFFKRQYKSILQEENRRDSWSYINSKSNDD
MEP2-GFP yeast – yeast TOR pathway MEP2-GFP modulation; S. cerevisiae MEP2-GFP strain, flow cytometry GFP, 3 h; 100% = DMSO control level; actives 0.51% (n = 330,000); GFP response vs DMSO, % at 10 µM;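 active means GFP response versus DMSO above a set limit, roughly screen mean plus 3 SD, cut at about 180% in these data; inconclusive means fewer than 70 cells counted for a yeast strain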;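 further: median GFP fluorescence of the barcode-gated MEP2-GFP cells per well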
LAP4 TOR yeast – yeast TOR pathway LAP4-GFP modulation; AID 2023; S. cerevisiae LAP4-GFP multiplex, flow cytometry GFP, 3 h; median GFP as percent of DMSO wells; GFP response vs DMSO, % at 10 µM; actives 0.34% (n = 320,000);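 active means GFP response vs DMSO above a set limit, about the screen mean plus 3 SD, cut at about 150% in these data; inconclusive means under 70 cell events counted for the yeast strain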
CIT2 TOR yeast – alters CIT2-GFP fluorescence in TOR pathway yeast screen | S. cerevisiae CIT2-GFP strain, flow cytometry, 3 h; 100 means same as DMSO wells | GFP response vs DMSO, % at 10 µM | actives 0.065% (n = 320,000) | AID 2029;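 active means GFP response relative to DMSO above a set limit, near the screen mean plus 3 SD, cut at about 150% in these data; inconclusive means Fewer than 70 cells measured for a yeast strain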;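 further: ratio of well median GFP fluorescence to mean of DMSO wells on the plate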
An asterisk follows results filed as active; ? = inconclusive; . = no result shown; [ ] = another dose, or the depositor's remark.

SMILES	AGP1-GFP MLPCN	RPL19A-GFP yeast	VLA-4 inh	MEP2-GFP yeast	LAP4 TOR yeast	CIT2 TOR yeast
O=C(Cc1ccccc1)NN1C(=O)C2C3C=CC(C3)C2C1=O (configuration not stated)	.	60	-486	232*[may fluoresce violet]	110	?
Cc1cccc(/C=N/NC(=O)CC(=O)NCCc2ccccc2)c1	88	97	5	92	93	84
C=CCN(C(=O)c1csnn1)C(C(=O)NC1CCCC1)c1ccc(F)cc1 (configuration not stated)	92	91	5	104	90	98
Cc1ccc(NC(=O)c2ccc(Cn3cc(Br)cn3)o2)cc1	74	44*[may fluoresce violet]	1	206*[may fluoresce violet]	95	?
CSc1ccccc1C(=O)Nc1ncn[nH]1	101	101	-5	117	99	109
Cc1noc2ncnc(Sc3ccc(Br)cc3)c12	100	103	-3	108	163*	104
CCc1cc(=O)oc2c(CNCc3ccc(OC)cc3OC)c(O)c(Cl)cc12	17	69	2	407*[may fluoresce violet]	90	?
O=C1OC[C@H](Cc2ccc3c(c2)OCO3)/C1=C\c1ccc2c(c1)OCO2	?	14*[may fluoresce violet]	28	339*[may fluoresce violet]	104	?
O=C(CSC(=S)N1CCCC1)N/N=C/c1c(O)[nH]c(=S)[nH]c1=O	100	102	-2	109	98	123
COc1ccc(C(=O)/C(=C/O)N=Nc2ccc(F)cc2)cc1	96	94	20	99	172*	77
Cc1ccc(S(=O)(=O)NC(CC(=O)O)c2ccco2)cc1 (configuration not stated)	.	101	4	104	105	105
Cc1c([N+](=O)[O-])cnc(Sc2ccccc2)c1[N+](=O)[O-]	70	62	11	86	294*	79
CCN(CC)S(=O)(=O)c1cccc(C(=O)NCC(c2ccccc2)N(C)C)c1 (configuration not stated)	121	115	-2	123	204*	79
CCn1nnnc1SCC(=O)N1CCCCC1	110	98	27	103	98	97
CCOC(=O)c1ccc(S(=O)(=O)N2CCN(CCc3ccncc3)CC2)cc1	100	101	-1	101	96	100
COc1ccccc1OC(=O)c1cc2ccccc2oc1=O	97	104	12	109	102	101
Cc1cc(OC(=O)c2c(Cl)cc(Cl)cc2Cl)nc(C)n1	95	98	14	99	100	91
O=S(=O)(c1ccc(Cl)nc1)N1CCCc2ccccc21	?	53	22	207*[may fluoresce violet]	71	?
CCOC(=O)C(NC(=O)c1ccccc1)=C1C=C(C)OC(C)=C1	96	97	10	95	101	93
CCOC(=O)/C=C1\SC(C)C(=O)N1CC(=O)N(CCC#N)c1ccccc1 (configuration not stated)	106	103	7	97	114	93
CC(=O)Nc1ccc(NC(=O)C(C)OC(=O)C2(c3ccccc3F)CCCC2)cc1 (configuration not stated)	95	99	18	101	93	96
COc1ccccc1C(=O)NNC(=O)C(=O)Nc1cccc(Cl)c1C	105	100	-1	142	263*	121
Cc1ccc(N2C(=O)c3ccccc3NC2c2ccccc2O)cc1 (configuration not stated)	99	110	7	200*	141	145
Cc1ccc(C(=O)OC2CCN(c3ccc([N+](=O)[O-])cc3)CC2)cc1	?	42*[may fluoresce violet]	-4	239*[may fluoresce violet]	?	?
CN(C)c1ccc(CNS(=O)(=O)c2csc(C(N)=O)c2)cc1	18	33*[may fluoresce violet]	16	138	87	?
CCOc1ccc(N2CC(C(=O)Nc3ccccc3C(=O)N3CCOCC3)CC2=O)cc1 (configuration not stated)	98	107	-9	99	98	93

Source: PubChem (NMMLSC)
